Unmarked numbers belong to inactive results. Results filed as inconclusive are left out. Entries that show only a call come without a potency. Active and inactive are the calls of the source. The call rests on the fitted dose curve; in most records, active means well fitted curve in the direction sought with a large enough effect; inconclusive means small, poorly fitted or top-dose-only effect, or another doubt; inactive means no such curve, though single readings can be large; an effect the other way counts as inactive or inconclusive.
Columns and labels:
[1] = molecular target: Glutathione peroxidase 1 (Homo sapiens) (UniProt P07203); assay: Primary qHTS Assay for Inhibitors of Recombinant Selenoprotein Glutathione Peroxidase 1 (GPX1) (AID 1845191); further: nearly all actives have a fitted effect of over 65% in size
Method in brief: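 GR-coupled readout: NADPH consumption tracked by fluorescence, ex 340/em 450 nm, at t=0 and after 15 min at RT. Final mix 10 nM GPX1, 1 mM GSH, 0.5 mM CHP, 0.5 mM NADPH, 100 nM GR, 0.01% BSA, following 30 min enzyme–compound preincubation.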

[2] = molecular target: Phospholipid hydroperoxide glutathione peroxidase GPX4 (Homo sapiens) (UniProt P36969); assay: Primary qHTS Assay for Inhibitors of Recombinant Selenoprotein Glutathione Peroxidase 4 (GPX4) (AID 1845192); further: nearly all actives have a fitted effect of over 65% in size; further: potency means the concentration at half of the fitted maximal effect; on activity change, negative = inhibition: series mostly up to about 50 µM
Method in brief: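 Steps: GPX4 plus compound, 30 min RT; add GR/GSH/NADPH master mix; start with cumene hydroperoxide; read 340/450 nm fluorescence at 0 and 15 min. Finals were 200 nM GPX4, 1 mM GSH, 0.5 mM CHP, 0.5 mM NADPH, 100 nM GR.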

[3] = molecular target: Luciferin 4-monooxygenase (Photinus pyralis) (UniProt P08659); assay: Primary firefly luciferase (FLuc) qHTS assay for identification of artifact compounds. (AID 1845220); further: nearly all actives have a fitted effect of over 60% in size; on activity change, negative = inhibition: series mostly up to about 54 µM
Method in brief: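 D-luciferin and ATP (10 uM each, final) in Tris acetate buffer pH 7.6 were incubated with compounds for 15 min at room temperature. The reaction was started with 10 nM Photinus pyralis luciferase and luminescence read after 5 min. Percent inhibition was fitted to a 4-parameter Hill equation.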

[4] = Primary fluorescence-based thiol-reactive (MSTI) qHTS assay for identification of artifact compounds. (AID 1845221); further: nearly all actives have a fitted effect of over 65% in size; further: potency means the concentration at half of the fitted maximal effect;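 on activity change, negative = thiol reactive: series mostly up to about 54 µM; thiol-reactive compounds lower the probe fluorescence signal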
Method in brief: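 qHTS titration of compound; 4 uM MSTI, PBS pH 7.4, 2% DMSO; 1 h RT, dark; fluorescence 525/598 nm; normalized to Acetyl-MSTI and MSTI; 4-parameter Hill fit.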

[5] = test system: Nanoluciferase (engineered Oplophorus gracilirostris luciferase); assay: Primary Nanoluciferase (NLuc) qHTS assay for identification of artifact compounds. (AID 1845222); further: series mostly up to about 54 µM
Method in brief: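 Diluted conditioned medium from NLuc-expressing S16 cells treated with compounds for 15 min at room temperature, then Nano-Glo substrate added; luminescence read after 5 min. Percent inhibition versus no-enzyme and DMSO controls fitted to 4-parameter Hill equation.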

[6] = Primary redox qHTS assay for identification of artifact compounds. (AID 1845223)
Method in brief: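 Redox-cycling detection via DTT (250 uM final) oxidation coupled to Amplex Red (25 uM)/HRP (250 mU/mL) in HBSS. 15 min preincubation plus 30 min after DTT, room temperature. Ex/Em 525/598 nm; 4-parameter Hill fit against DMSO and 10 uM DA3003.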

Chain of Phospholipid hydroperoxide glutathione peroxidase GPX4 (Homo sapiens) (P36969 whole entry, looked up): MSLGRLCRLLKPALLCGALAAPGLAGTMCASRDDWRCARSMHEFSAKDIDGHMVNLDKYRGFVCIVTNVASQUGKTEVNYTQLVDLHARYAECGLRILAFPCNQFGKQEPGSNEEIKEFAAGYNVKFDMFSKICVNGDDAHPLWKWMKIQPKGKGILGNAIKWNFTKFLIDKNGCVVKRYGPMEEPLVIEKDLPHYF
Chain of Glutathione peroxidase 1 (Homo sapiens) (P07203 whole entry, looked up): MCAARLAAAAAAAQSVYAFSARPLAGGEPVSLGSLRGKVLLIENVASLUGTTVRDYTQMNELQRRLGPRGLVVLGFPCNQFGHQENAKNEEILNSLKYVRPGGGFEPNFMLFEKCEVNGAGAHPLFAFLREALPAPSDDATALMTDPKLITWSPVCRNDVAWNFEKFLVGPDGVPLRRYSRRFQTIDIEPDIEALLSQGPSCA

SMILES | Potency [1] | Potency [2] | Potency [3] | Potency [4] | Potency [5] | Potency [6] | outcome [1] | activity change, negative = inhibition [2] | outcome [3] | activity change, negative = thiol reactive [4] | activity, negative = inhibition [5] | redox activity (% of DA3003) [6]
C=C1C(=O)O[C@@H]2[C@H]1CCC(C)=C(CCC(=O)O)[C@@]2(C)O | inactive | inactive | inactive | inactive | inactive | inactive | – | – | – | – | – | –
CC(=O)O[C@H]1CC2C(COC(=O)CC(C)C)=CO[C@@H](OC(=O)CC(C)C)C2[C@]12CO2 (stereo not given in full) | inactive | inactive | inactive | inactive | inactive | inactive | – | – | – | – | – | –
O=C(O)c1ccc(S(=O)(=O)N(Cc2ccc(OC(F)(F)F)cc2)c2ncc(C(F)(F)F)cc2Cl)cc1 | inactive | inactive | inactive | inactive | inactive | inactive | – | – | – | – | – | –
C=CC(=O)Nc1cccc(Nc2nc(Nc3ccc(NC4CN(CCF)C4)cc3OC)ncc2C(F)(F)F)c1 | inactive | inactive | inactive | 2.38 µM (active) | inactive | inactive | – | – | – | – | – | –
COC(CCc1ccc(O)cc1)CC(=O)CCc1ccc(O)cc1 (stereo not given) | inactive | inactive | inactive | inactive | inactive | inactive | – | – | – | – | – | –
Cc1cn2cc(C(=O)N(C)CCO)cc(NC3CCOc4cccc(C)c43)c2n1 (stereo not given) | inactive | inactive | inactive | inactive | inactive | inactive | – | – | – | – | – | –
COc1cc(C(=O)NC(=S)Nc2cccc(NC(=O)c3ccccc3)c2)cc(OC)c1OC | inactive | inactive | inactive | inactive | inactive | inactive | – | – | – | – | – | –
O=c1[nH]c2ccccc2n1CCN1CCN(c2cccc(C(F)(F)F)c2)CC1 | inactive | inactive | inactive | inactive | inactive | inactive | – | – | – | – | – | –
Cc1cc(-c2cnc(N)c3c(-c4ccc5scnc5c4)csc23)n(C)n1 | inactive | inactive | inactive | inactive | inactive | inactive | – | – | – | – | – | –
COc1cccc(-c2cc(F)ccc2C2Cc3nc(N)nc(C)c3C(=O)N2)n1 (stereo not given) | inactive | inactive | inactive | inactive | inactive | inactive | – | – | – | – | – | –
Cc1cc(C(=O)Nc2cc(Oc3ccc4nc(NC(=O)C5CC5)cn4n3)ccc2C)n(C)n1 | inactive | 25.5 µM (active) | inactive | inactive | inactive | inactive | – | – | – | – | – | –
C[C@@H]1O[C@@H](O[C@H]2[C@@H](OC(=O)[C@]34CCC(C)(C)CC3C3=CCC5[C@@]6(C)C[C@H](O)[C@H](O[C@@H]7O[C@H](CO)[C@@H](O)[C@H](O)[C@H]7O[C@@H]7OC[C@@H](O)[C@H](O)[C@H]7O)[C@@](C)(C(=O)O)C6CC[C@@]5(C)[C@]3(C)CC4)OC[C@H](O)[C@@H]2O)[C@H](O)[C@H](O)[C@H]1O[C@@H]1OC[C@@H](O)[C@H](O)[C@H]1O (stereo not given in full) | – | – | – | – | – | – | inactive [at 9.52 µM] | 1.61% [at 9.73 µM] | inactive [at 11.6 µM] | 151% [at 11.5 µM] | 3.4% [at 11.6 µM] | 18.4% [at 11.5 µM]
CC(C)OC(=O)N1CCC(Oc2ncnc3c2cnn3-c2ccc(S(C)(=O)=O)cc2F)CC1 | inactive | inactive | inactive | inactive | inactive | inactive | – | – | – | – | – | –
C=CCCN1CCC2(CC1)CN(C(=O)c1c(F)cccc1F)c1ccc(Cl)cc12 | inactive | inactive | inactive | inactive | inactive | inactive | – | – | – | – | – | –
Cc1cc2sc(NC(=O)Cc3ccccc3)nc2cc1Cl | inactive | inactive | inactive | inactive | inactive | inactive | – | – | – | – | – | –
COc1ccc(CCCN2CCC(COC(c3ccccc3)c3ccccc3)CC2)cc1 | inactive | inactive | inactive | inactive | inactive | inactive | – | – | – | – | – | –
O=C(Nc1ccccc1)N1CCC(Cc2cnc3ccccc3c2)CC1 | inactive | inactive | inactive | inactive | inactive | inactive | – | – | – | – | – | –
CCCCOc1ccc(S(=O)(=O)n2c(C)nc3ccccc32)cc1 | inactive | inactive | inactive | inactive | inactive | inactive | – | – | – | – | – | –
COC1=CC(=O)C[C@@H](C)[C@@]12Oc1c(Cl)c(OC)cc(OC)c1C2=O | inactive | inactive | inactive | inactive | inactive | inactive | – | – | – | – | – | –
O=C(N[C@H]1CCN(C(=O)c2cc(C(F)(F)F)cc(C(F)(F)F)c2)[C@H](Cc2ccc(Cl)cc2)C1)c1ccnc2ccccc12 | inactive | inactive | inactive | inactive | inactive | inactive | – | – | – | – | – | –
CCCNCCc1ccc(NS(=O)(=O)c2ccc(OC(F)(F)F)cc2)cc1 | inactive | inactive | inactive | inactive | inactive | inactive | – | – | – | – | – | –
Cc1c(C(=O)Nc2ccc(N3CCC(N4CCOCC4)CC3)c(C#N)c2)cnn1-c1ccc(Cl)cc1 | inactive | inactive | inactive | inactive | inactive | inactive | – | – | – | – | – | –
COc1cc(-n2cnc3cc(-c4ccc(Cl)cc4)sc3c2=O)ccc1OCCN1CCCC1 | inactive | inactive | inactive | inactive | inactive | inactive | – | – | – | – | – | –
CN(C)N(C)C(=O)[C@@]1(Cc2ccccc2)CCCN(C(=O)[C@@H](Cc2c[nH]c3ccccc23)NC(=O)C(C)(C)N)C1 | inactive | inactive | inactive | inactive | inactive | inactive | – | – | – | – | – | –
C=C1CC(=O)C2OC2(C)CC2OC(=O)C(=C)C2C(O)C1OC(=O)/C(C)=C\C (stereo not given) | inactive | inactive | inactive | inactive | inactive | inactive | – | – | – | – | – | –

From PubChem BioAssay (NCATS)
